Test systems include NCI-H23 lung; NCI-H226 lung; NCI-H322M lung; HOP-62 NSCLC; NCI-H460 lung; HOP-92 NSCLC; NCI-H522 lung; A549/ATCC NSCLC; 786-0 renal; COLO 205 colon.
Holding throughout (assay): NCI-60 one-dose screen, 48 h (100 = growth as untreated, 0 = no growth, -100 = all killed)
Common to all, as to conditions: 10 µM unless noted

About 83,000 compounds went through this panel and 20% of them were active in at least one assay; those are over-represented in the sample as a whole.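 Cell lines were cultured in 96-well plates, exposed to a single compound concentration, and assessed for percent growth 48 hours later.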 Values without a mark were called inactive. The source made the active and inactive calls. Rule for the calls: active = growth percent below 10; inactive = the rest.

Turning to `NC(=O)c1ccc[n+]([C@@H]2O[C@H](COP(=O)([O-])OP(=O)(O)OC[C@H]3O[C@@H](n4cnc5c(N)ncnc54)[C@H](O)[C@@H]3O)[C@@H](O)[C@H]2O)c1`, the growth with NCI-H23 lung is 103%; in the assay with NCI-H226 lung, 117%; in the assay on NCI-H322M lung, 113%; in the assay with HOP-62 NSCLC, 108%; with NCI-H460 lung it was 104%; in the assay with HOP-92 NSCLC, 111%. In addition, the growth in the assay with NCI-H522 lung was 105%; in the assay with A549/ATCC NSCLC, 105%; in the assay with 786-0 renal, 103%; in the assay on COLO 205 colon, 113%.

Take `COc1ccc2c(c1)[nH]c(=O)c1c3cccnc3cn21`: the growth in the assay on NCI-H23 lung is 36.6%; with NCI-H226 lung it was 66.3%; in the assay with NCI-H322M lung it was 85.8%; in the assay on HOP-62 NSCLC, 38.4%; with NCI-H460 lung, 1.71% (active); in the assay on HOP-92 NSCLC, 73.5%. The growth with NCI-H522 lung was 12%; with A549/ATCC NSCLC, 13%; in the assay with 786-0 renal, 25.7%; with COLO 205 colon it was -45.4% (active).

As for `CC(=O)c1nc(Nc2ccc(C)cc2)sc1C`, the growth in the assay on NCI-H23 lung was 90.9%; with NCI-H226 lung, 81.7%; in the assay with NCI-H322M lung, -98.9% (active); with HOP-62 NSCLC, 85.7%; in the assay on NCI-H460 lung it was 104%; with HOP-92 NSCLC, 73.2%. Moreover, the growth is 86.9% in the assay on NCI-H522 lung, 96.7% with A549/ATCC NSCLC, 98.1% in the assay on 786-0 renal and 105% with COLO 205 colon.

`CC(C)C(=O)Nc1n[nH]c2cc(-c3cccc(NS(=O)(=O)C4CC4)c3)ccc12`: the growth in the assay with NCI-H23 lung is 53.6%; with NCI-H226 lung, 60%; with NCI-H322M lung, 96.2%; in the assay with HOP-62 NSCLC it was 66.5%; with NCI-H460 lung, 84.4%; with HOP-92 NSCLC it was 72.7%. For the same compound, the growth with NCI-H522 lung was 40.8%; with A549/ATCC NSCLC it was 80.3%; in the assay on 786-0 renal it was 89.2%; in the assay with COLO 205 colon, 84.7%.

For `COc1ccc(-c2nc(SCC(=O)Nc3nc(-c4ccccc4)cs3)[nH]c(=O)c2C#N)cc1`, the growth with NCI-H23 lung was 88.3%; in the assay on NCI-H226 lung, 85%; in the assay with NCI-H322M lung, 90.7%; in the assay on HOP-62 NSCLC it was 82.4%; in the assay on NCI-H460 lung, 114%; in the assay on HOP-92 NSCLC, 81.5%. Further, the growth with NCI-H522 lung was 84%; in the assay on A549/ATCC NSCLC, 104%; in the assay on 786-0 renal, 100%; in the assay with COLO 205 colon, 112%.

Take `CCc1ccccc1-n1c(N)c(C#N)c(-c2ccc(N(C)C)cc2)c(C#N)c1=O`: the growth with NCI-H23 lung is 96.2%; in the assay with NCI-H226 lung it was 98.6%; in the assay on NCI-H322M lung, 86.3%; in the assay with HOP-62 NSCLC, 106%; in the assay with NCI-H460 lung, 96.4%; with HOP-92 NSCLC it was 68.3%. The growth is 93.7% with NCI-H522 lung, 98.9% with A549/ATCC NSCLC, 93.9% in the assay with 786-0 renal and 114% in the assay with COLO 205 colon.

With `COc1cc(CCC[P+](c2ccccc2)(c2ccccc2)c2ccccc2)cc2c1OCO2`, the growth in the assay on NCI-H23 lung was 19.1%; in the assay on NCI-H226 lung, 55.5%; in the assay with NCI-H322M lung, 79.4%; in the assay on HOP-62 NSCLC, 92.3%; with NCI-H460 lung it was 37.9%; in the assay on HOP-92 NSCLC, 25.3%. The growth in the assay with NCI-H522 lung was 13.2%; in the assay on A549/ATCC NSCLC it was 73.2%; with 786-0 renal, 63.9%; in the assay on COLO 205 colon it was 3.37% (active).

`O=c1[nH][n+](-c2ccc(Cl)cc2)no1`: the growth with NCI-H23 lung was 91.6%; in the assay on NCI-H226 lung, 87.2%; with NCI-H322M lung, 75.6%; with HOP-62 NSCLC, 82.7%; in the assay with NCI-H460 lung, 44.1%; with HOP-92 NSCLC it was 95.1%. Further, the growth in the assay with NCI-H522 lung was 59.2%; with A549/ATCC NSCLC, 62.1%; in the assay with 786-0 renal, 61.2%; with COLO 205 colon it was 77.9%.

Consider `CC(C)CC(NC(=O)CN(Cc1ccccc1)S(C)(=O)=O)C(=O)O` (stereo not given), for which the growth was 93.1% in the assay with NCI-H23 lung; 104% with NCI-H226 lung; 93.8% in the assay on NCI-H322M lung; 96% with HOP-62 NSCLC; 98.7% in the assay with NCI-H460 lung; -0.442% (active) in the assay on HOP-92 NSCLC. The growth in the assay on NCI-H522 lung is 103%; in the assay with A549/ATCC NSCLC, 96.5%; in the assay with 786-0 renal, 93.6%; with COLO 205 colon, 112%.

Consider `CCOc1ccccc1-n1c(CN2CCN(C(=O)COc3ccc(CNCCCCCCN4C5CCCC4CC(OC(=O)Nc4cc(C)ccc4OC)C5)cc3)CC2)nc2ccccc2c1=O` (stereo not given), for which the growth with NCI-H23 lung was -82.6% (active); with NCI-H226 lung it was -73.5% (active); in the assay with NCI-H322M lung it was -98.1% (active); in the assay with HOP-62 NSCLC it was -92% (active); with NCI-H460 lung, -90.9% (active); with HOP-92 NSCLC, -90.2% (active). Also, the growth is -86.7% (active) in the assay on NCI-H522 lung, -88.2% (active) with A549/ATCC NSCLC, -89.6% (active) in the assay on 786-0 renal and -85.1% (active) with COLO 205 colon.

Consider `O=C(Cc1ccc(F)c(F)c1)Nc1cc(C2(C(F)(F)F)CC2)nn1Cc1ccccc1`, for which the growth in the assay with NCI-H23 lung was -9.81% (active); with NCI-H226 lung, 8.26% (active); with NCI-H322M lung it was 13.4%; in the assay with HOP-62 NSCLC it was -0.0766% (active); with NCI-H460 lung it was 0.876% (active); in the assay on HOP-92 NSCLC, -17.7% (active). Besides, the growth in the assay on NCI-H522 lung was -24.6% (active); with A549/ATCC NSCLC, 9.17% (active); with 786-0 renal, 12.1%; in the assay with COLO 205 colon, -86.7% (active).

For the compound `COc1cc(N=Nc2cc(Cc3ccc(N(C)C)cc3)c(N)cc2N(C)C)c2ncccc2c1`, the growth with NCI-H23 lung is 1.24% (active); in the assay on NCI-H226 lung, 19.4%; in the assay with NCI-H322M lung, 11%; with HOP-62 NSCLC, 20%; in the assay with NCI-H460 lung, -60.2% (active); with HOP-92 NSCLC, -8.54% (active). The growth with NCI-H522 lung was -5.05% (active); with A549/ATCC NSCLC, -45.9% (active); in the assay with 786-0 renal, -88.9% (active); in the assay with COLO 205 colon, -33.7% (active).

With `CCN1C(=O)N(CC)C2Nn3c(s/c(=C4\C(=O)N(C)c5ccccc54)c3=O)=NC21` (stereo not given), the growth with NCI-H23 lung is 44.3%; with NCI-H226 lung it was 78.9%; in the assay with NCI-H322M lung, 75%; with HOP-62 NSCLC it was 58.4%; in the assay with NCI-H460 lung, 22.6%; in the assay on HOP-92 NSCLC, 75.5%. The growth in the assay on NCI-H522 lung is 0.903% (active); in the assay with A549/ATCC NSCLC, 49.3%; with 786-0 renal, 27.8%; with COLO 205 colon, 8.23% (active).

These data come from PubChem BioAssay (NCI).
